# This is a sample that favours compounds with a hit; in the whole collection about 10% have one here.
# HP1b chromo inh: HP1-beta chromodomain-methylated histone interaction inhibition. AID 540317. AlphaScreen HP1-beta / biotin-H3K9me3 peptide binding. 390,000 tested, 0.56% active. P83916. Potency, µM (series often up to 114 µM), for the others: at the top dose activity change, negative = inhibition, most hits filed as inhibitors; further: nearly all actives have a fitted effect of over 70% in size
# Target sequence (P83916 whole entry, looked up): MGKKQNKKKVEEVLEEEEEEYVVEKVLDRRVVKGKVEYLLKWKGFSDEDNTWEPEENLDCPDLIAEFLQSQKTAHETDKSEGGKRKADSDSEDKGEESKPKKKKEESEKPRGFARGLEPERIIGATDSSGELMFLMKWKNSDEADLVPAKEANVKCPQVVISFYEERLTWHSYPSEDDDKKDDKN
#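 AlphaScreen: HP1-beta (50 nM) preformed 30 min with biotin-H3(1-18)K9me3 peptide (50 nM) in PBS pH 7.4, 0.01% Tween-20. Compound added for 30 min at RT, then streptavidin donor/nickel chelate acceptor beads (10 ug/mL) for 30 min.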
# BAZ2B block: blocks human BAZ2B; AlphaScreen BAZ2B-H3K14Ac peptide displacement; Q9UIF8; Potency, µM (highest dose often 114 µM), for inactives: at the highest dose activity change, negative = inhibition, hits mostly inhibitors; 360,000 tested, 4.4% active; further: on the % scale 0 is the no-effect control and ±100 the full control effect; nearly all actives have a fitted effect of over 60% in size
#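 BAZ2B 50 nM plus b-H3(5-23)K14Ac 50 nM, PBS pH 7.4/0.01% Tween-20, 30 min RT; compound added (max 110 uM), 30 min RT; streptavidin donor/Ni-chelate acceptor beads 10 ug/mL final, 20 min dark; AlphaScreen read.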
# G9a block: blocks human histone lysine methyltransferase G9a | Q96KQ7 | Potency, µM (series often up to 102 µM), inactives show top-dose activity, negative = inhibition, actives largely listed as inhibitors | G9a H3K9 monomethylation, AlphaScreen, 2 h | 350,000 tested, 8.8% active | AID 504332; further: on the % scale 0 is the no-effect control and ±100 the full control effect; nearly all actives have a fitted effect of over 75% in size
# Target sequence (Q96KQ7 913-1193 limits assumed): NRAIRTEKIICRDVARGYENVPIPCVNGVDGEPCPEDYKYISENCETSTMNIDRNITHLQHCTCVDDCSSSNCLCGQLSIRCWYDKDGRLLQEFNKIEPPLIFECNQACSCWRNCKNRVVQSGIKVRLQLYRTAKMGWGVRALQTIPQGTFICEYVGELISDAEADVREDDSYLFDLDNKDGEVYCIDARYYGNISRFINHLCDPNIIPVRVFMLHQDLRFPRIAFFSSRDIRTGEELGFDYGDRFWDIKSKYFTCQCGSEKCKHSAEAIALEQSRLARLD
#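 AlphaScreen detection with an anti-monomethyl H3K9 antibody quantified product after a 2 h room-temperature reaction containing 500 nM biotinylated H3K9 peptide, 20 µM SAM and 20 nM enzyme, which had been preincubated 15 min with compound.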
# GLS inh: blocks human kidney-isoform glutaminase activity; Potency, µM (highest dose often 45.5 µM), without a hit: top-dose activity change, negative = inhibition, actives largely listed as inhibitors; 410,000 tested, 0.21% active; GLS enzymatic activity, qHTS titration; further: on the % scale 0 is the no-effect control and ±100 the full control effect
#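 Coupled fluorescence readout: glutamate oxidase/HRP/Amplex Red detect glutamate formed by hKGA from L-glutamine (1 mM solution added). Buffer 45 mM KH2PO4 pH 8.2, 0.02% Tween-20; reads at t0 and 30 min RT.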
# JMJD2A Tudor inh: blocks the human JMJD2A Tudor domain. O75164. AlphaScreen JMJD2A-Tudor / H3K4me3 peptide binding. Potency, µM (doses to about 114 µM), inactives show top-dose activity change, negative = inhibition, hits mostly inhibitors. 390,000 tested, 4.4% active; further: on the % scale 0 is the no-effect control and ±100 the full control effect; nearly all actives have a fitted effect of over 50% in size
# Starred values were filed as active, the others as inactive; ? = inconclusive; . = no result shown; [ ] = another dose, or the depositor's remark. The call rests on the fitted dose curve; in most records, active means well fitted curve in the direction sought with a large enough effect; inconclusive means small, poorly fitted or top-dose-only effect, or another doubt; inactive means no such curve, though single readings can be large; an effect the other way counts as inactive or inconclusive. Potency means the concentration at half of the fitted maximal effect.
SMILES,HP1b chromo inh,BAZ2B block,G9a block,GLS inh,JMJD2A Tudor inh
COc1ccc(CN=C2NN=C(c3ccccc3)CS2)cc1,-4.9%,.,35.5µM*,-1.5%,?
CCn1c(CC(=O)Nc2cccc(OC)c2)nnc1SCC(=O)N1CCN(c2ccccc2)CC1,6.3%,-28.2%,12.6µM*,6.1%,-24.7%
C=CCC1[C@H](C)[C@H]2[C@@H]3CC[C@@H](C3)[C@H]2CN1S(=O)(=O)c1ccc(C)cc1 (some centres undefined),79.9%,.,.,-3.2%,30.8%
Cc1ccc(S(=O)(=O)NCc2ccncc2)cc1,13.7%,10.3%,18.0%,7.3%,-1.9%
COc1ccc(NC(=O)c2ccco2)cc1NC(=O)c1ccco1,45.4%,1.8%,9.3%,2.3%,-13.6%
COc1ccc(NC(=O)c2sccc2SCc2cccc(C(F)(F)F)c2)cc1,77.9%,31.0%,?,-6.6%,51.9%
Cc1cc(C)cc(OCC(=O)Nc2ccccc2C(=O)N2CCOCC2)c1,27.2%[57 µM],-13.2%,.,-24.6%,5.5%
CCn1c(-c2sc(-c3ccccc3)nc2C)n[nH]c1=S,-6.1%,-7.8%,-127.9%[59 µM],0.0%,17.8µM*
CCn1c(-c2ccc([N+](=O)[O-])cc2)n[nH]c1=S,22.5%,-29.8%,3.98µM*,-11.3%,3.55µM*
CCN(CC(=O)Nc1ccccc1C(F)(F)F)C(=O)CCc1nc2sc3c(c2c(=O)[nH]1)CCCC3,-0.4%,?,4.0%[59 µM],11.0%,?
O=S(=O)(NCCc1ccccc1)c1cccc2nsnc12,9.2%,8.5%,-9.6%,1.1%,-6.6%
COc1ccc(S(=O)(=O)N2CCC(C(=O)NCCc3ccccc3)CC2)cc1OC,22.4%,-0.4%,15.3%[2.33 µM],9.1%,-1.3%
Cc1ccc(N(C(=O)Cn2nnc(-c3ccc(C)o3)n2)C(C(=O)NC2CCCC2)c2ccncc2)cc1 (centres undefined),22.5%,-20.0%,11.2%,1.2%,4.2%
COc1ccc(OC)c(-n2c(-c3cc(-c4ccco4)[nH]n3)n[nH]c2=S)c1,-6.1%,-2.3%,0.2%,?,?
CC1(C)CC(NC(=O)c2ccccn2)CC(C)(C)N1O,47.4%,50.1µM*,?,93.1%,?
CC(C)(C)c1nn(-c2ccccc2)c2[nH]c(=O)c(CNc3ccc4c(c3)OCCO4)cc12,?,1.12µM*,35.5µM*,15.5%,39.8µM*
Nc1ccccc1Sc1nc2ccccc2[nH]1,?,39.8µM*,7.08µM*,5.5%,28.2µM*
CCS(=O)(=O)n1nc(-c2ccc(C)cc2)nc1N,41.9%,5.8%,-10.9%[12.7 µM],3.8%,4.6%
O=C(O)c1cccc(NC2=C(Cl)C(=O)c3ccccc3C2=O)c1,?,44.7µM*,7.08µM*,9.5%,56.2µM*
C=CCNc1oc(Cc2cccc3ccccc23)nc1C#N,35.1%,50.1µM*,50.1µM*,-2.4%,?
Nc1nc(C(=O)N2CCOCC2)nn1S(=O)(=O)c1ccc(Cl)cc1,18.2%,-7.2%,?,76.8%,14.1µM*
O=C(N/N=C/c1ccco1)c1cc(C2CC2)[nH]n1,21.3%,-9.7%,-33.7%,4.3%,-3.2%
O=c1c2ccccc2cnn1Cc1n[nH]c(=S)n1-c1ccc(F)cc1,29.1%,-18.3%,7.94µM*,0.0%,6.31µM*
CCN(C(=O)COC(=O)CSc1cc(C)c2ccccc2n1)c1ccccc1,37.9%,2.3%,2.3%[0.501 µM],-9.4%,9.6%
Cc1cc(/C=N/NC(=O)c2cccs2)c(C)n1-c1cnccn1,8.5%,?,.,6.3%,-11.7%
SMILES,HP1b chromo inh,BAZ2B block,G9a block,GLS inh,JMJD2A Tudor inh
Cc1cc(N=Nc2ccc(C)c(N=Nc3cc(C)c(N)cc3N)c2)c(N)cc1N,?,39.8µM*,39.8µM*,6.0%,50.1µM*
COC(=O)C/C=C/[C@@H](C)[C@@H](/C=N/O[C@@H](C)c1cn([C@H](CO)Cc2ccccc2)nn1)NS(=O)(=O)c1ccc(C)cc1,.,-14.2%,?,.,.
Fc1ccc(CNc2ccc(N3CCN(Cc4ccccc4)CC3)cc2)cc1,22.4µM*,10µM*,12.6µM*,20.1%,20µM*
CCCC(C(=O)NC1CCCC1)N(C(=O)Cn1nnc(-c2ccc(C)o2)n1)C1CCCC1 (centres undefined),11.7%,-3.1%,11.2µM*,-12.8%,-30.9%
O=c1[nH]cc(S(=O)(=O)c2ccccc2)[nH]1,?,0.7%,6.7%,1.4%,-14.3%[11.4 µM]
O=c1c(-c2ccccc2)c(-c2ccccc2)oc2cc(O)cc(O)c12,-17.9%,70.8µM*,41.0%[0.501 µM],-4.0%,?
COC(=O)c1cc(NC(=O)Cc2ccc(OC)c(OC)c2)cc(C(=O)OC)c1,2.7%,2.8%,9.2%,54.6%,44.7µM*
CC1CCCN(C(=O)N2c3ccccc3Sc3ccccc32)C1 (centres undefined),30.9%,-3.2%,9.5%,-0.9%,6.5%
O=C(Cc1ccccc1)NC1CCN(Cc2ccccc2)CC1,45.5%,-14.7%,?,3.8%,-9.4%
CC(=O)c1ccc(NC(=O)CSc2nnc3c(n2)[nH]c2ccccc23)cc1,40.6%,-30.1%,2.4%[59 µM],-10.3%,-21.6%
COc1cc(/C=C2/SC(=S)N(CC(=O)O)C2=O)ccc1OC(=O)c1ccco1,-24.6%,-37.4%,44.7µM*,-7.8%,-24.1%
COC(=O)c1ccccc1NC(=O)c1sc(=S)n(C)c1N,?,-36.1%,7.94µM*,-12.7%,-6.1%[11.4 µM]
Cc1ccc(C(=O)Oc2ccccc2N2C(=O)C3CCC(C)CC3C2=O)cc1 (centres undefined),23.2%,1.2%,-41.8%[2.33 µM],.,15.8%
O=C(CN1CCN(c2ccccc2O)CC1)Nc1cc([N+](=O)[O-])ccc1Cl,3.3%[57 µM],-35.1%,44.7µM*,13.1%,-34.5%
Cc1ccc(OCC(=O)c2ccc(Cl)s2)c([N+](=O)[O-])n1,-13.3%,50.1µM*,50.1µM*,18.2%,56.2µM*
NC(=O)c1ccc[n+]([C@@H]2OC(COP(=O)([O-])OP(=O)(O)OCC3OC(n4cnc5c(N)ncnc54)C(O)C3O)C(O)C2O)c1 (some centres undefined),.,.,-40.1%[2.33 µM],.,.
CCn1cc(C(=O)N[C@@H](CCSC)C(=O)NC(C)(C)CO)c(=O)c2cc3c(cc21)OCO3,13.1%,-5.1%,9.4%,-1.8%,-11.4%
O=C(O)Cc1ccc(NS(=O)(=O)c2ccccc2Cl)cc1,19.8%,?,22.4µM*,20.0%,-3.6%
S=c1[nH]c2ccc(Cl)cc2[nH]1,?,7.5%,1.58µM*,-2.2%,44.7µM*
c1ccc(CCNCCOc2ccccc2)cc1,-20.9%,?,10µM*,0.3%,2.82µM*
Cc1c(C(=O)N(Cc2ccco2)Cc2ccccc2Cl)oc2ccc(F)cc12,40.2%,18.0%,34.8%[59 µM],3.5%,14.9%
CCC(=O)NCC(=O)OCC(=O)c1ccccc1,?,-2.9%,-15.3%[59 µM],25.1µM*,?
COc1ccc(OC)c(NC(=O)Cn2c(C)nc3ccccc3c2=O)c1,27.1%,6.3%,39.1%,-5.0%,-17.4%
